Results taken from PubChem BioAssay (Tox21).
Records with an inconclusive call do not appear. Where a call stands in place of a potency, no number is given. The source holds several records for some structures; these can differ, active in one and inactive in another. Active and inactive are the calls of the source. Calls follow the shape of the dose curve; as a rule, active = well fitted cell-killing curve with a large enough effect in the repeat runs; inconclusive = weak or mixed curves, or effect the other way; inactive = flat fitted curve, though single readings scatter.

Experiment: qHTS RealTime-Glo MT Cell Viability Assay in HEK293 cells - 8 hour (AID 1224887); also: nearly all actives have a fitted effect of over 50% in size; as to activity change, negative = cytotoxicity: top concentration of the series differs between compounds
Conditions: RealTime-Glo luminescence; series mostly up to 76.8 µM
Text: U.S. Tox21 Program National Center for Advancing Translational Sciences [NCATS] NIH Chemical Genomics Center [NCGC] U.S. Environmental Protection Agency [EPA] National Institutes of Environmental Health Sciences [NIEHS] National Toxicology Program [NTP] U.S. Food and Drug Administration [FDA] Tox21 Assay Overview: Measure of cell viability is critical in the cell-base assay. Analysis of cell viability is necessary for the characterization of cell responses to cytotoxic drugs and environmental stress. A RealTime-Glo MT Cell Viability Assay to monitor cell viability in real time of continues cell culture during 40 hours of compound treatment was used to screen Tox21 10K library compounds in Hek293 cells. The RealTime-Glo MT Cell Viability Assay is a nonlytic, homogeneous, bioluminescent method to measure cell viability in real time using a simple, plate-based method. The assay involves adding NanoLuc luciferase and a cell-permeant prosubstrate to cells in culture. Viable cells reduce the proprietary prosubstrate to generate a substrate for NanoLuc luciferase. This substrate diffuses from cells into the surrounding culture medium, where it is rapidly used by the NanoLuc Enzyme to produce a luminescent signal. The signal correlates with the number of viable cells, making the assay well suited for cytotoxicity studies.
Tox21 Assay Protocol Summary: The mixture of Hek293 cell suspension and reagents were dispensed at 600cells/6 ul/well in 1536-well tissue culture treated black solid bottom plates using a Multidrop dispenser. After the assay plates were incubated at a 37 C/5% CO2 incubator for 5 hours, 23 nL of compounds dissolved in DMSO, positive and negative controls was transferred to the assay plate by a pintool work station. The plates were incubated at 37 C for 40 hours. The luminescence intensity were measured at 0h, 8h, 16h, 24h, 32h and 40h time points using ViewLux plate reader during compound treatment.
Potency is read from the fitted curve at half-maximal effect.

| SMILES | Potency | activity change, negative = cytotoxicity |
| --- | --- | --- |
| CCCCC(CC)COC(=O)CCCCC(=O)OCc1ccccc1 (stereo not given) | inactive |  |
| Cl[Si](Cl)(c1ccccc1)c1ccccc1 | inactive |  |
| CC[N+](CC)(CC)CCOc1ccc(/C=C/c2ccccc2)cc1 | inactive |  |
| CCN1C(=O)c2ccccc2C1Nc1ccc(OCCN2CCCCC2)cc1 (stereo not given) | 3.79 µM (active) |  |
| CCCC[P+](C)(CCCC)CCCC | inactive |  |
| CC(C)(C)CC(C)(C)c1ccc(Nc2ccc(C(C)(C)CC(C)(C)C)cc2)cc1 |  | -20.4% [at 6.97 µM] (inactive) |
| C[C@@H](O)[C@H](N)C(=O)O |  | -0.878% [at 15.8 µM] (inactive) |
| C=CC(=O)Nc1cc2c(Nc3ccc(F)c(Cl)c3)ncnc2cc1OCCCN1CCOCC1 | 9.52 µM (active) |  |
| COC(C)=O | inactive |  |
| Nc1nc2c(ncn2COCCO)c(=O)[nH]1 | inactive |  |
| S=C([S-])NCCNC(=S)[S-].S=C([S-])NCCNC(=S)[S-].[Mn+2].[Zn+2] | inactive |  |
| CN1CCN2c3ccccc3Cc3ccccc3C2C1 (stereo not given) | inactive |  |
| Nc1ccc(C(=O)O)c(O)c1 | inactive |  |
| Cc1c(N)cccc1C(F)(F)F | inactive |  |
| CC(C)NC[C@@H](O)COc1ccc(CC(N)=O)cc1 | inactive |  |
| CC(=O)Oc1cc2c(s1)CCN(C(C(=O)C1CC1)c1ccccc1F)C2 (stereo not given) | inactive |  |
| O=[N+]([O-])c1ccc(F)c(Cl)c1 | inactive |  |
| CCOC(=O)NNc1ccc(N(CC)CC(C)O)nn1 (stereo not given) | inactive |  |
| S=c1nccc[nH]1 | inactive |  |
| CCCCCCCCCCCCCC[N+](C)(C)C | 53.1 µM (active) and inactive |  |

| SMILES | Potency | activity change, negative = cytotoxicity |
| --- | --- | --- |
| ClCCl | inactive |  |
| C[C@H]1NCc2cc(-c3ccc4c(=O)c(C(=O)O)cn(C5CC5)c4c3OC(F)F)ccc21 |  | -3.93% [at 15.8 µM] (inactive) |
| CNc1ccc([N+](=O)[O-])cc1 | inactive |  |
| CCCC(=O)OCCc1ccccc1 | inactive |  |
| O=C(/C=C/c1ccc(O)c(O)c1)O[C@@H](C(=O)O)[C@@H](OC(=O)/C=C/c1ccc(O)c(O)c1)C(=O)O | inactive |  |
| CCCC(=O)OC(C)(C)Cc1ccccc1 | inactive |  |
| CCCCCCOC(=O)C(C)CC (stereo not given) | inactive |  |
| FC(F)(F)c1cccc(Cl)c1 | inactive |  |
| CC1(C)CC(O)CC(C)(C)N1 | inactive |  |
| Cc1cccc2cccnc12 | inactive |  |
| CCC(=O)C(=O)CC | inactive |  |
| C#CC1(O)CC[C@H]2[C@@H]3CCC4=CCCC[C@@H]4[C@H]3CC[C@@]21C (stereo not given in full) | 21.3 µM (active) |  |
| CCN(CCN)c1cccc(C)c1 | inactive |  |
| C=Cc1cccc(C)c1 | inactive |  |
| Cc1cccc(C(=O)O)c1O | inactive |  |
| CCCC1CCC(=O)CC1 | inactive |  |
| OC/C=C/CO | inactive |  |
| Nc1nc(-c2ccccc2)cs1 | inactive |  |
| CC(=O)CC(=O)Nc1ccc(S(=O)(=O)O)cc1 | inactive |  |
| C#C[C@]1(O)CC[C@H]2[C@@H]3[C@H](C)CC4=C(CCC(=O)C4)[C@H]3CC[C@@]21C | inactive |  |
